Measurements from ChEMBL document CHEMBL1961873, “Compounds: GSK PKIS; Assays: Nanosyn kinase panel” (2012).

What was measured:
[1] = molecular target: Tyrosine-protein kinase CSK (Homo sapiens) (UniProt P41240); conditions: at 1 µM;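 also: each value is an averaged inhibition reading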
[2] = molecular target: T1, Discoidin domain-containing receptor 2 (Homo sapiens) (UniProt Q16832); conditions: at 0.1 µM
T1 sequence (whole entry): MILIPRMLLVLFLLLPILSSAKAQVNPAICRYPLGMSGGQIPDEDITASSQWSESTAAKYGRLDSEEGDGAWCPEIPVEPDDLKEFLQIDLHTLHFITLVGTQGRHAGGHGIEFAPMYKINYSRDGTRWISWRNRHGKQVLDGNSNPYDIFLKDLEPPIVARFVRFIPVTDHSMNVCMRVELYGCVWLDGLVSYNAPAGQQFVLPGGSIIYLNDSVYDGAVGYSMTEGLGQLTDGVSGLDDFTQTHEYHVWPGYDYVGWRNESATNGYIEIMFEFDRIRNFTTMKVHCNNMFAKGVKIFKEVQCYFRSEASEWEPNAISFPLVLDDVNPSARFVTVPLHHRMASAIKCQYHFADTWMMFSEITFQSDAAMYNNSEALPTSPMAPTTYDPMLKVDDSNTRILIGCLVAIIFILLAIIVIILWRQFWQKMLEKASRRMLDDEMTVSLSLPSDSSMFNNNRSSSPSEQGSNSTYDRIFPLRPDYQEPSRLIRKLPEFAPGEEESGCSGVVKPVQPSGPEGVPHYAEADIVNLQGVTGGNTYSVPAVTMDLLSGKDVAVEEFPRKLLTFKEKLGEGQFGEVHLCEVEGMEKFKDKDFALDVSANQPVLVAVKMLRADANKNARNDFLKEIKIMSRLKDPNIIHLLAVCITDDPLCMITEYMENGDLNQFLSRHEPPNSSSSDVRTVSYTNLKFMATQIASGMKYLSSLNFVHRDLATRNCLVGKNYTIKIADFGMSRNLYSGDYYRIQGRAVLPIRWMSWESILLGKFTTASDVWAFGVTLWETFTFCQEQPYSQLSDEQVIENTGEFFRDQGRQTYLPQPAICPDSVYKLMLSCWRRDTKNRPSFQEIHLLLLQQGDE

[3] = molecular target: T1, Discoidin domain-containing receptor 2 (Homo sapiens); conditions: at 1 µM
[4] = molecular target: Epidermal growth factor receptor (Homo sapiens) (UniProt P00533); conditions: at 0.1 µM
[5] = molecular target: Epidermal growth factor receptor (Homo sapiens) (UniProt P00533); conditions: at 1 µM
[6] = system: Epidermal growth factor receptor (Homo sapiens), P00533 [L858R]; conditions: at 0.1 µM
Epidermal growth factor receptor (Homo sapiens), P00533 [L858R], sequence (P00533 whole entry L858R): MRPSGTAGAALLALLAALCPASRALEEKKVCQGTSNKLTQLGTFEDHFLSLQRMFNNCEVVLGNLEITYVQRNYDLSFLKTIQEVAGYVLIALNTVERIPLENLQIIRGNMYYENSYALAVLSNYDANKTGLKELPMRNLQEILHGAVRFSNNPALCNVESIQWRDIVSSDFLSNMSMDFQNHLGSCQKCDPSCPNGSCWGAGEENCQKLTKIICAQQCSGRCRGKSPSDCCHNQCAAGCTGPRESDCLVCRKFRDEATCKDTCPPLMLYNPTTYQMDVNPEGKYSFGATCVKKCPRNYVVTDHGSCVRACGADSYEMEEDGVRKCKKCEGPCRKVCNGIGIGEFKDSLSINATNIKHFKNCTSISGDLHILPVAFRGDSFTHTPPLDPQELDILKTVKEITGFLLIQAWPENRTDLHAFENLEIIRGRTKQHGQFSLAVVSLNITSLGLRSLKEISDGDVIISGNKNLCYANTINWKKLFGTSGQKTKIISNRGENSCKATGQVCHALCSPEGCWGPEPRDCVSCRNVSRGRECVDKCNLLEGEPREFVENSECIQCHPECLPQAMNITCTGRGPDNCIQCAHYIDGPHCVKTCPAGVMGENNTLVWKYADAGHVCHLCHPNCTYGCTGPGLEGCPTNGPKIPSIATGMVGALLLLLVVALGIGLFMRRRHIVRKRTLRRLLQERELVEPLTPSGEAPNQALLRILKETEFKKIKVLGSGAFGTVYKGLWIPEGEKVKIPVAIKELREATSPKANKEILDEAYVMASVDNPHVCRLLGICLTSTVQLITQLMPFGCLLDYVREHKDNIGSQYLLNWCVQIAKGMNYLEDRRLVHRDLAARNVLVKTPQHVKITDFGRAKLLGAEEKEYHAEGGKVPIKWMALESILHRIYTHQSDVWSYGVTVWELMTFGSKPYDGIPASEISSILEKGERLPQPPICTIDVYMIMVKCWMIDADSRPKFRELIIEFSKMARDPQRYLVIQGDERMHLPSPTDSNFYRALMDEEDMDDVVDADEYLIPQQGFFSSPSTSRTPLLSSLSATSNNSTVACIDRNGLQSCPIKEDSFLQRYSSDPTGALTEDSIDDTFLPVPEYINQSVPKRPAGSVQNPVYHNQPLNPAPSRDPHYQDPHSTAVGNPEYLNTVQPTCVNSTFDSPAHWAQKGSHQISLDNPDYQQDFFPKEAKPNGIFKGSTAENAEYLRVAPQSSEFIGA

[7] = system: Epidermal growth factor receptor (Homo sapiens), P00533 [L858R]; conditions: at 1 µM
[8] = system: Epidermal growth factor receptor (Homo sapiens), P00533 [L861Q]; conditions: at 0.1 µM
Epidermal growth factor receptor (Homo sapiens), P00533 [L861Q], sequence (P00533 whole entry L861Q): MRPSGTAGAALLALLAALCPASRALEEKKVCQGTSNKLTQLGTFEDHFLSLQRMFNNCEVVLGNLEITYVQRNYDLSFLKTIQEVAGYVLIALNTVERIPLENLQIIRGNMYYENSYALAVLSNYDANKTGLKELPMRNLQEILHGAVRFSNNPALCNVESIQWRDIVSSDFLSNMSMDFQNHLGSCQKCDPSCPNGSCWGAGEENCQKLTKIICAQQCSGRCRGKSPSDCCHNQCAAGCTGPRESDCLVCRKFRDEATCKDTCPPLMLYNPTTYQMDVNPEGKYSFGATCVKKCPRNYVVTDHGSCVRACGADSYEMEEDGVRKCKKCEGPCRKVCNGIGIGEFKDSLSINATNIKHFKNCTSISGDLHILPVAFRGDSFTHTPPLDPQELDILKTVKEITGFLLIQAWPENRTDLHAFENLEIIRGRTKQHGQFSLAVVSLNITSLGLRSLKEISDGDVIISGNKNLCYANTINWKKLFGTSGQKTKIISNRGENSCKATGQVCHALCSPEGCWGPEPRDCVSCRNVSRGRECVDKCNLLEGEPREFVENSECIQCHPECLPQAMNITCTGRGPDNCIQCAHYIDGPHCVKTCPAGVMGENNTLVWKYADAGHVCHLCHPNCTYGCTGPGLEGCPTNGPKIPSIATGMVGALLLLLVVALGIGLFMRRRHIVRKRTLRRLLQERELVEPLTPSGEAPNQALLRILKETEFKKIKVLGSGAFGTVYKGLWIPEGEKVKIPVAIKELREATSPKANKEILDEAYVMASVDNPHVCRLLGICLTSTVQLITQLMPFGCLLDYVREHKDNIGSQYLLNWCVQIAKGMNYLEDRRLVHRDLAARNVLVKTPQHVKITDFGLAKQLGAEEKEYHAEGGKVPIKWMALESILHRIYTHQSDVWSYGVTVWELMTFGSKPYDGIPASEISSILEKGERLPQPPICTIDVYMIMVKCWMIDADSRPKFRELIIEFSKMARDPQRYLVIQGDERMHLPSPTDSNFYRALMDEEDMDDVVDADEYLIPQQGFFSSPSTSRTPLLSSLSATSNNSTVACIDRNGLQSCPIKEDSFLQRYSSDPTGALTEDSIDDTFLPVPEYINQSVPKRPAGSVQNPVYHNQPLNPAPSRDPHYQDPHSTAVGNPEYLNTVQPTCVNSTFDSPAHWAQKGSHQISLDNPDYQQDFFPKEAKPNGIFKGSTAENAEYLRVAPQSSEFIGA

[9] = system: Epidermal growth factor receptor (Homo sapiens), P00533 [L861Q]; conditions: at 1 µM
[10] = system: Epidermal growth factor receptor (Homo sapiens), P00533 [T790M]; conditions: at 0.1 µM
Epidermal growth factor receptor (Homo sapiens), P00533 [T790M], sequence (P00533 whole entry T790M): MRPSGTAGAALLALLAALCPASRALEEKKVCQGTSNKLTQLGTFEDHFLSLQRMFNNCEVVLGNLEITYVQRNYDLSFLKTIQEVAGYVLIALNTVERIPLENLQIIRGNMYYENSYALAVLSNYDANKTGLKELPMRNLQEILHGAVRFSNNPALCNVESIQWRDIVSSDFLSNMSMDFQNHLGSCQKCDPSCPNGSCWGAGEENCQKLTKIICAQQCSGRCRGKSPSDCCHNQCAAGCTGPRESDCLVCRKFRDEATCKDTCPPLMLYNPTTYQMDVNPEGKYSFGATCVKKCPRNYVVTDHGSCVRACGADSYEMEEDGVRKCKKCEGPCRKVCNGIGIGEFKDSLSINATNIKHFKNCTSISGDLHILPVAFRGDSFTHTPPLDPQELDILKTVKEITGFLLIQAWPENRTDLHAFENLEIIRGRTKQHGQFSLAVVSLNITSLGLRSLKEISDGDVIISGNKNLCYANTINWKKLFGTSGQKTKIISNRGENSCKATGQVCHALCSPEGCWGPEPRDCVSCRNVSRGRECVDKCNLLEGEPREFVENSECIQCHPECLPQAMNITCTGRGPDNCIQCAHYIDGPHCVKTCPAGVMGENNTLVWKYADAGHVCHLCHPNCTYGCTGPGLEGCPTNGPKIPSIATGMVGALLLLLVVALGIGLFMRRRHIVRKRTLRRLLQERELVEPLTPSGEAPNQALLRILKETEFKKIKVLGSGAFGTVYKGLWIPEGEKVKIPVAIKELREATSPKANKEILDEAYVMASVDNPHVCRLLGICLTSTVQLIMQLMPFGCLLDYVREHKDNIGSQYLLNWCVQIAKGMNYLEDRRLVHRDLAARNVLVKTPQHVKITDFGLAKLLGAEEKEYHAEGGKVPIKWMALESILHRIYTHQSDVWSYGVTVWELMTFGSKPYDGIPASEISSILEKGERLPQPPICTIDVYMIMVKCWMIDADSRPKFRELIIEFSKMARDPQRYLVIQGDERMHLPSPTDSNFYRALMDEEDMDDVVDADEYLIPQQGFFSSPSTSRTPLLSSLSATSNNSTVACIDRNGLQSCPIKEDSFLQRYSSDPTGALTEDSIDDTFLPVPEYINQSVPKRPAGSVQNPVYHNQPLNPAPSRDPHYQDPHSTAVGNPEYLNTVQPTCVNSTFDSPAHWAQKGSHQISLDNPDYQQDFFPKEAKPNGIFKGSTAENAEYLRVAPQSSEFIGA

Tyrosine-protein kinase CSK (Homo sapiens), sequence (P41240 2-450 limits assumed): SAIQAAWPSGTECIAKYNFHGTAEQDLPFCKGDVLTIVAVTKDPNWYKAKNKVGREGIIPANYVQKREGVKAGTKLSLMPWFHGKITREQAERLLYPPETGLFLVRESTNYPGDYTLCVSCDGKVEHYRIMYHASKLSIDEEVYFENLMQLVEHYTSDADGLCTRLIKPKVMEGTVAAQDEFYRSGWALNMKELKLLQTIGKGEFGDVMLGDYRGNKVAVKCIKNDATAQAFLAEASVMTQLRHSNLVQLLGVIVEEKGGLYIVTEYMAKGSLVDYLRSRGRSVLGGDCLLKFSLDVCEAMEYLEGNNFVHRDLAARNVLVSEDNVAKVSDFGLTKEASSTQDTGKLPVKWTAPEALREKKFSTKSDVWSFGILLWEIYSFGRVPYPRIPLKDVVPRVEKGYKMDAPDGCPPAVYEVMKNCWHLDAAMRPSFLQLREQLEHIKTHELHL

Compound | inhibition [1] [%] | inhibition [2] [%] | inhibition [3] [%] | inhibition [4] [%] | inhibition [5] [%] | inhibition [6] [%] | inhibition [7] [%] | inhibition [8] [%] | inhibition [9] [%] | inhibition [10] [%]
N#Cc1cccc(Nc2nccc(-c3cnn4ncccc34)n2)c1 | 13.4 | 2.63 | 7.43 | 1.1 | 6.11 | 4.18 | 18.2 | 4.53 | 7.78 | 2.36
NS(=O)(=O)c1cccc(Nc2cc(-c3ccc(F)cc3)n[nH]2)c1 | 6.86 | 0.4 | 2.6 | -0.56 | 3.41 | 1.69 | 6.63 | 2.18 | 5.8 | 2.62
COc1cc2ncnc(Nc3ccc4c(cnn4Cc4ccccc4)c3)c2cc1OC | 58.2 | 1.74 | 1.78 | 87.2 | 84.7 | 72.5 | 94.4 | 55.8 | 84.8 | 8.65
COc1cccc(-n2nc(C)c3c(N/N=C(\C)c4ccncc4)ncnc32)c1 | 0.42 | 0.8 | 0.38 | 1.03 | 2.43 | -0.3 | 1.45 | -0.04 | 0.7 | -1.78
CS(=O)(=O)Nc1cccc(-c2ccc3c(NC(=O)C4CC4)n[nH]c3c2)c1 | -2.39 | 0.9 | 0.99 | 0.81 | 0.31 | -0.89 | -1.93 | 1.44 | -2.52 | -1.89
FC(F)(F)c1ccc(-c2nn3ncccc3c2-c2ccnc(Nc3ccc4c(c3)OCCO4)n2)cc1 | 6.46 | 8.59 | 24.9 | 6.78 | 19.2 | 5.78 | 40.1 | 4.86 | 27.6 | 0.49
COc1cccc(-n2ncc3c(N/N=C/c4ccc(C)cc4)ncnc32)c1 | 8.35 | 0.39 | 2.37 | 3.01 | 4.71 | 2.45 | 11.7 | 1.42 | 6.09 | 0.91
C[C@@H](Oc1cc(-n2cnc3ccc(OC[C@@H](O)CO)cc32)sc1C(N)=O)c1ccccc1Cl | -0.52 | 0.32 | 0.79 | -0.06 | 2.04 | -2.48 | 1.14 | -1.31 | -2.45 | -3.45
COc1cccc(-n2ncc3c(N/N=C/c4ccc(S(C)(=O)=O)cc4)ncnc32)c1 | 18.2 | 1.49 | 7.83 | 6.5 | 22.6 | 29.7 | 57.8 | 8.34 | 20.6 | 0.29
Nc1nccc(-c2c(-c3ccc(F)cc3)nn3cc(C(F)(F)F)ccc23)n1 | 1.17 | 1.51 | 5.28 | -0.27 | 3.78 | 1.74 | 11.4 | -0.3 | 3.8 | 0.44
CCn1c(-c2nonc2N)nc2c(C#CC(C)(C)O)nc(OCCNC)cc21 | 5.91 | 1.73 | 2.04 | 0.82 | 0.07 | 1.22 | 3.32 | 1.91 | 2.32 | 1.88
Cc1ccc(O)cc1Nc1ccnc2ccc(S(C)(=O)=O)cc12 | 94.2 | 59.8 | 79.7 | 12.7 | 36.6 | 19.7 | 72.1 | 8.5 | 31.9 | 3.11
COc1cc(Nc2nccc(-c3cnn4ncccc34)n2)cc(OC)c1 | 12.1 | 1.4 | 8.7 | 1.68 | 5.94 | 2.1 | 16.7 | 0.35 | 3.09 | 0.47
NS(=O)(=O)c1ccc(Nc2cc(-c3cccc(O)c3)n[nH]2)cc1 | 5.32 | 2.49 | 3.91 | 0.67 | 1.98 | 5.34 | 5.18 | 3.68 | 1.85 | 2.46
NC(=O)c1sc(-n2cnc3ccccc32)cc1OCc1ccccc1Br | 2.18 | 1.76 | 1.6 | 1.88 | 0.93 | -0.06 | 5 | 1.71 | 2.89 | 1.26
C[C@@H](Oc1cc(-n2cnc3ccc(OCC4CCN(C)CC4)cc32)sc1C(N)=O)c1ccccc1C(F)(F)F | -1.36 | -1.18 | -4.23 | 2.6 | 9.98 | 8.84 | 42.5 | -0.46 | 8.68 | -1.87
CS(=O)(=O)CCNCc1nc(-c2ccc3ncnc(Nc4ccc(OCc5cccc(C(F)(F)F)c5)cc4)c3c2)cs1 | 2.7 | 5.44 | 5.59 | 14.6 | 64 | 8.86 | 43.9 | 11.5 | 34.8 | -1.75
Cc1cc(O)cc(C)c1/C=C/c1cncc(C(=O)N(C)C)c1 | 7.46 | 4 | 6.51 | 3.09 | 6.63 | 2.7 | 3.1 | 3.53 | 2.99 | 1.24
N#Cc1c(NC(=O)c2ccccc2F)sc2c1CCCC2 | -5.02 | -1.61 | -1.14 | 2.1 | 4 | 1.21 | 3.66 | -0.67 | -1.19 | -2.41
Cc1nc(-c2ccccc2)n2nc(NCCCN3CCOCC3)ncc12 | 1.69 | 1.13 | 1.28 | 5.65 | 7.11 | 1.69 | 4.22 | 0.9 | 1.99 | -0.64
c1ccc(Cc2nc3ccc(Nc4ncnc5ccccc45)cc3[nH]2)cc1 | 30.9 | 0.85 | 1.06 | 24.3 | 67.2 | 2.32 | 11.3 | 12 | 22.2 | 2.05
CN(C)CCCn1c(-c2nonc2N)nc2cnccc21 | 1.67 | 1.29 | 1.57 | 9.72 | 10.6 | 3.98 | 0.96 | 3.25 | 1.62 | 2.09
COc1cc(/C=N/Nc2ncnc3c2cnn3C(C)C)ccc1O | -1.57 | -0.03 | -1.45 | 6.39 | 9.9 | 3.23 | 12.2 | 2.56 | 3.26 | 0.17
CCS(=O)(=O)c1ccc(OC)c(Nc2nccc(N(C)c3ccc4c(C)n[nH]c4c3)n2)c1 | 15.2 | -0.23 | -2.28 | 7.37 | 35.2 | 7.56 | 43.1 | 7.97 | 31.4 | 4.42
ON=C1CCc2cc(-c3nc(C4CCNCC4)[nH]c3-c3ccncc3)ccc21 | -6.96 | -0.82 | -2.38 | 0.23 | 2.59 | -0.65 | -1.1 | 0.26 | -2.11 | -0.91
COC(=O)c1cncc(/C=C/c2c(C)cc(O)cc2C)c1 | 24.8 | 1.69 | 10.3 | 0.29 | 3.19 | 2.6 | 11.5 | 3.47 | 7.07 | 2.64
